In all, about 220,000 compounds went through this assay and about 8,200 (3.7%) were called active.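 How the source made its calls: active means compounds that reduced the stress-induced luciferase reporter signal by more than about 70% of percent inhibition (limit read from the data); inactive means the rest.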 Shown is part of a subset that was picked to be rich in actives.
assay: inhibitors of CHOP promoter induction, primary screen, cell-based, unfolded protein response, luciferase reporter (AID 2732); conditions: CHO-K1 CHOP-promoter luciferase, tunicamycin-induced, 15-18 h; at 10 µM; active compounds read high;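 further: 0% = tunicamycin plus vehicle and 100% = wells without tunicamycin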

| SMILES | inhibition |
| --- | --- |
| Cc1ccc(-n2c(-c3ccc([N+](=O)[O-])cc3)nc3ccccc3c2=O)cc1 | -10.7% (inactive) |
| O=C1NC(=O)N(CCc2ccc(F)cc2)C(=O)/C1=C/C=C/c1ccccc1 | 79.8% (active) |
| O=C(CSC1c2ccccc2-c2ccccc21)N/N=C/c1ccccc1 | 97.3% (active) |
| CC(=O)c1c(O)c(C)c(O)c(Cc2c(O)c3c(c(C(=O)/C=C/c4ccccc4)c2O)OC(C)(C)C=C3)c1O | -9.85% (inactive) |
| CCCCCCN=C(CC)c1c(O)n(CCCC)c(=O)[nH]c1=O | 106% (active) |
| CC(c1ccccc1)(c1ccccc1)c1ccncc1 | 34.4% (inactive) |
| Cc1cc(C=C2C(=O)NC(=O)NC2=O)c(C)n1-c1ccncc1 | 16.7% (inactive) |
| COc1cc(C(c2c(O)c3ccccc3oc2=O)c2c(C)n(C)n(-c3ccccc3)c2=O)ccc1O (stereo not given) | 8.54% (inactive) |
| COc1ccc(NC(=O)c2cn(CCC#N)nc2-c2ccc([N+](=O)[O-])cc2)cc1 | -2.78% (inactive) |
| CN(C)c1ccc(/C=C2\CC3C4CC=C5CC(O)CCC5(C)C4CCC3(C)C2=O)cc1 (stereo not given) | 96% (active) |
| Cn1c(O)c(C(=Nc2ccc(F)cc2)c2ccccc2)c(=O)n(C)c1=O | 2.66% (inactive) |
| CCC(=NCCCO)c1c(O)n(-c2ccc(OC)cc2)c(=O)[nH]c1=O | 14.6% (inactive) |
| Cc1ccnc(-n2c(C)cc(/C=C3\C(=O)NC(=S)N(C)C3=O)c2C)c1 | -16.7% (inactive) |
| CCCCn1c(O)c(C(CC)=NCc2ccco2)c(=O)[nH]c1=O | 6.6% (inactive) |
| CCN1c2nc3c(C)cccn3c(=O)c2CC2(C(=O)N(C)C(=O)N(C)C2=O)C1C (stereo not given) | 6.18% (inactive) |
| C=CCN1CCC2(C)c3cc(O)ccc3CC1[C@@H]2C (stereo not given in full) | 9.89% (inactive) |
| CCCCCCCCCCCCn1ccc(=N)cc1 | 90.9% (active) |
| COC(=O)N(c1ccc(OC)cc1)P1(=S)OCCC(C)O1 (stereo not given) | -1.61% (inactive) |
| CC1(C)Cc2c(C#N)c(N3CCNCC3)nc(-c3ccco3)c2CS1 | 3.49% (inactive) |
| COc1ccc(NC(=O)N2CCC3(CC2)OCCO3)c(OC)c1 | 18.7% (inactive) |
| CN(C)CC1Oc2ccccc2OC1(O)c1ccccc1 (stereo not given) | 88.8% (active) |
| CN1CCN(C(=S)SCC(=O)Nc2ccc(Cl)cc2C(=O)c2ccccc2)CC1 | 35% (inactive) |
| O=c1[nH]c(=O)n(CCc2ccc(F)cc2)c(O)c1/C=N/N1CCCCC1 | 3.76% (inactive) |

| SMILES | inhibition |
| --- | --- |
| O=c1[nH]c(=O)n(CCc2ccccc2)c(O)c1/C=N/N1CCOCC1 | -18.4% (inactive) |
| O=C1NC(=O)N(Cc2ccco2)C(=O)/C1=C\c1ccc(-c2ccc(F)cc2)o1 | 4.85% (inactive) |
| CCOP(=O)(OCC)C(O)c1ccc(OC)cc1OC (stereo not given) | 1.95% (inactive) |
| COc1ccc(CN2C(=O)NC(=O)/C(=C\c3ccc(OC)c(OC)c3OC)C2=O)cc1 | -5.09% (inactive) |
| COc1ccc(-n2c(-c3ccccc3)nc3ccccc3c2=O)cc1 | -0.77% (inactive) |
| CCCCCn1c(=O)c(C(=O)NCc2ccccn2)c(O)c2ccccc21 | 40.5% (inactive) |
| CCC1(C)CC(CCNCc2ccc(N(C)C)cc2)(c2ccc(F)cc2)CCO1 (stereo not given) | 8.31% (inactive) |
| CC(=C1C(=O)c2ccccc2C1=O)N1CCN(CCN=Cc2c(O)n(C)c(=O)n(C)c2=O)CC1 | -9.11% (inactive) |
| CCN1CCN(c2ccc([N+](=O)[O-])cc2C#N)CC1 | 8.37% (inactive) |
| O=C(CCNS(=O)(=O)c1ccccc1)Nc1ccc(Cl)cc1C(=O)c1ccccc1 | -12.3% (inactive) |
| CC(=O)N1CN2CN(C(C)=O)CC(C(=O)c3ccc(Br)cc3)(C2)C1 | 5.64% (inactive) |
| Cc1ccc(CN2CCCC(C(=O)c3ccc4c(c3)OCO4)C2)cc1C (stereo not given) | -2.37% (inactive) |
| O=C(COC(=O)c1ccccc1)Nc1ccc(Cl)cc1C(=O)c1ccccc1 | 80.1% (active) |
| Cc1ccc2c(c1)C1CN(C)CCC1N2C(=O)Cn1nnc(-c2ccccc2F)n1 (stereo not given) | 3.99% (inactive) |
| O=C(O)COc1ccccc1/C=C1\C(=O)NC(=O)N(CCC2=CCCCC2)C1=O | -7.81% (inactive) |
| O=C(O)C1C2CCC(O2)C1C(=O)O (stereo not given) | -11.8% (inactive) |
| CCCCC(=O)N/N=C/c1c(O)n(-c2ccccc2)c(=O)[nH]c1=O | -1.28% (inactive) |
| CCOC(=O)c1ncn2c1[C@@H]1CCCN1C(=O)c1cc(OC)ccc1-2 | -1.91% (inactive) |
| Cc1ccc(-n2c(C)cc(/C=C3\C(=O)NC(=O)N(C)C3=O)c2C)cc1C | 78.5% (active) |
| CCCCCn1c(=O)c(C(=O)Nc2c(C)n(C)n(-c3ccccc3)c2=O)c(O)c2ccccc21 | 89.7% (active) |
| COc1ccc2c(c1O)-c1cccc3c1[C@@H](C2)N(C)CC3 | -0.63% (inactive) |
| CCC(=O)CC(c1ccc([N+](=O)[O-])cc1)c1c(O)c2ccccc2oc1=O (stereo not given) | -16.6% (inactive) |

Source: PubChem BioAssay AID2732 (Emory University Molecular Libraries Screening Center, 2010)
